Measurements from PubChem BioAssay (NCATS).
Several values for one entry are separate records, joined by “and”; a condition that tells them apart may be missing. Equal entries are not always repeated. Results filed as inconclusive are left out. Values without a mark were called inactive. Activity calls are given as the source filed them. The call rests on the fitted dose curve; in most records, active means well fitted curve in the direction sought with a large enough effect; inconclusive means small, poorly fitted or top-dose-only effect, or another doubt; inactive means no such curve, though single readings can be large; an effect the other way counts as inactive or inconclusive. Where a SMILES comes first, the peptide text is derived from it. Bridges are numbered along the chain shown (N, C = ends). [ ]: non-standard residue; d: D form. The star is where a group is joined. X2 = CC[C@H](C)CCCCC(=O)*; Dab = NCC[C@H](N)C(=O)O

Key:
[1] = Drug repurposing screens with cells derived from glioblastoma tumor samples (AID 1345199); conditions: GBM patient neurospheres viability, ATP luminescence, 48 h; further: nearly all actives have a fitted effect of over 40% in size; on activity, negative = cell killing: on the % scale 0 is the no-effect control and ±100 the full control effect
In short: (§1)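 Four patient lines of CD133+ GBM neurospheres were screened at several concentrations; hits were retested in those lines plus three slower-growing GBM lines, using 48-hour treatment and ATP-based viability.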

astro = control astrocytes; experiment: as above; conditions: viability, ATP luminescence, 48 h; series mostly up to 45.9 µM
In short: as §1

[2] = qHTS assay to identify inhibitors of the type 1 interferon - major histocompatibility complex class I in skeletal muscle: Counter screen cell viability and HiBit confirmation (AID 1347412); conditions: iHSKM muscle cells + IFN-b, HiBiT or CellTiter-Glo, 24 h; further: nearly all actives have a fitted effect of over 60% in size
In short: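 Luminescence read-out: Nano-Glo HiBiT lytic signal from C-terminally HiBiT-tagged HLA-B in CRISPR-edited human myoblasts, plus CellTiter Glo ATP as viability counter screen. IFN-beta 4.0 ng/ml; 24 hrs treatment at 37 C, 5% CO2.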

[3] = at 45.9 µM (top of the series), tumour line B
[4] = at 45.9 µM (top of the series), tumour line D
[5] = at 46.1 µM (top of the series), tumour line C
Potency means the concentration at half of the fitted maximal effect.

## CCCCc1cc2c(=O)c(C(=O)OC)c[nH]c2cc1OCc1ccccc1
[1]; [3]
  activity, negative = cell killing: -16.1%
[1]; [4]
  activity, negative = cell killing: -19.6%
[1]; [5]
  activity, negative = cell killing: -7.65%
astro
  Potency: inactive

## C=C1C(=C/C=C2\CCC[C@]3(C)[C@@H]([C@H](C)CCCC(C)(C)O)CC[C@@H]23)C[C@@H](O)C[C@@H]1O
[1]; [3]
  activity, negative = cell killing: -26.6%
[1]; tumour line A
  Potency: 17.8 µM (active)
[1]; tumour line D
  Potency: 20 µM (active)
astro
  Potency: 22.4 µM (active)

## CCC(C)[C@H]1O[C@]2(C=C[C@@H]1C)C[C@@H]1C[C@@H](C/C=C(\C)[C@@H](O[C@H]3C[C@H](OC)[C@@H](O[C@H]4C[C@H](OC)[C@H](NC(C)=O)[C@H](C)O4)[C@H](C)O3)[C@@H](C)/C=C/C=C3\CO[C@@H]4[C@H](O)C(C)=C[C@@H](C(=O)O1)[C@]34O)O2 (stereo partly drawn)
astro
  Potency: 6.31 µM (active) and 20 µM (active)

## CC(=O)OC[C@H]1O[C@@H](O[C@H]2[C@H](O)[C@@H](OC(=O)c3ccccc3C(=O)O)[C@H](O)O[C@@H]2COC(C)=O)[C@H](O)[C@@H](OC(=O)c2ccccc2C(=O)O)[C@@H]1O
[1]; [3]
  activity, negative = cell killing: -10.5%
[1]; [4]
  activity, negative = cell killing: -4.26%
[1]; [5]
  activity, negative = cell killing: 6.79%
astro
  Potency: inactive

## COC(=O)C[C@](O)(CCCC(C)(C)O)C(=O)O[C@@H]1C(OC)=CC23CCCN2CCc2cc4c(cc2[C@H]13)OCO4 (stereo partly drawn)
astro
  Potency: 1.12 µM (active)

## CON=C1C[C@]2(C[C@@H]3C[C@@H](C/C=C(\C)C[C@@H](C)/C=C/C=C4\CO[C@@H]5[C@H](O)C(C)=C[C@@H](C(=O)O3)[C@]45O)O2)O[C@H](/C(C)=C/C(C)C)[C@H]1C
astro
  Potency: 17.8 µM (active) and 20 µM (active)

## O=C(O)[C@@H](O)[C@H](O)[C@H](O)[C@@H](O)C(=O)O (tested in a mixture with another compound)
[1]; [3]
  activity, negative = cell killing: -6.98%
[1]; [4]
  activity, negative = cell killing: -10.8%
[1]; [5]
  activity, negative = cell killing: -8.08%
astro
  Potency: inactive

## C[C@H](/C=C/[C@H](C)C(C)(C)O)[C@H]1CC[C@H]2/C(=C/C=C3C[C@@H](O)C[C@H](O)C3)CCC[C@]12C
astro
  Potency: inactive

## CO[C@H]1C[C@H](O[C@H]2[C@H](C)O[C@@H](O[C@@H]3/C(C)=C/C[C@@H]4C[C@@H](C[C@]5(C=C[C@H](C)[C@@H](C6CCCCC6)O5)O4)OC(=O)[C@@H]4C=C(C)[C@@H](O)[C@H]5OC/C(=C\C=C\[C@@H]3C)[C@]54O)C[C@@H]2OC)O[C@@H](C)[C@@H]1O
astro
  Potency: 17.8 µM (active)

## CCC(C)C(C(=O)OCC[N+](C)(CC)CC)c1ccccc1 (stereo not drawn)
[1]; [3]
  activity, negative = cell killing: -18.7%
[1]; [4]
  activity, negative = cell killing: -27.8%
[1]; tumour line A
  Potency: 11.2 µM (active)
astro
  Potency: inactive

## CN=C(NC)NCc1ccccc1
[1]; [3]
  activity, negative = cell killing: -3.78%
[1]; [4]
  activity, negative = cell killing: 7.26%
[1]; [5]
  activity, negative = cell killing: -3.39%
astro
  Potency: inactive

## COC(=O)Nc1cc(Nc2cc(NC3CC3)c3ncc(C#N)n3n2)c(Cl)c(N2CCN(C)CC2)c1
[2]; HiBiT
  Potency: 7.01 µM (active)
[2]; Viability
  Potency: 17.6 µM (active)

## CCOC(=O)COc1ccc2c(=O)cc(-c3ccccc3)oc2c1
[1]; [4]
  activity, negative = cell killing: -18.4%
[1]; [5]
  activity, negative = cell killing: -1.42% and -17.4%
astro
  Potency: inactive

## Cc1ccc(C2(O)CCN(CCCC(=O)c3ccc(F)cc3)CC2)cc1
[1]; [3]
  activity, negative = cell killing: -26.3%
[1]; tumour line A
  Potency: 6.31 µM (active)
[1]; tumour line D
  Potency: 12.6 µM (active)
astro
  Potency: inactive

## CN1CC(O)c2cc(N=NC(N)=O)c(O)cc21 (stereo not drawn)
[1]; [3]
  activity, negative = cell killing: -10.8%
[1]; at 46 µM (top of the series), tumour line A
  activity, negative = cell killing: -26.7%
[1]; [5]
  activity, negative = cell killing: 26.2%
astro
  Potency: inactive

## C=CCNC1=C2C[C@@H](C)C[C@H](OC)[C@H](O)[C@@H](C)/C=C(\C)[C@H](OC(N)=O)[C@@H](OC)/C=C\C=C(/C)C(=O)NC(=CC1=O)C2=O
astro
  Potency: 1.26 µM (active)
[2]; HiBiT
  Potency: 0.0701 µM (active)

## COc1ccc(C2NC(=S)N3C(c4ccc(OC)c(OC)c4)NC(=S)N23)cc1OC (stereo not drawn)
[1]; [3]
  activity, negative = cell killing: -19.2%
[1]; [4]
  activity, negative = cell killing: -8.84%
[1]; [5]
  activity, negative = cell killing: 3.81%
astro
  Potency: inactive

## C[C@]12CC[C@@H]3c4ccc(OS(=O)(=O)O)cc4CC[C@H]3[C@@H]1CCC2=O
[1]; [3]
  activity, negative = cell killing: -10.8%
[1]; [4]
  activity, negative = cell killing: 4.49%
[1]; [5]
  activity, negative = cell killing: -5.66%
astro
  Potency: inactive

## COc1cc(C[C@@H]2NCCc3cc(O)c(O)cc32)cc(OC)c1OC
[1]; [3]
  activity, negative = cell killing: 13.6%
[1]; [4]
  activity, negative = cell killing: -12.2%
[1]; [5]
  activity, negative = cell killing: -8.42%
astro
  Potency: inactive

## NCCCNCCCCNC(=O)C(O)NC(=O)CCCCCCN=C(N)N (stereo not drawn)
[1]; [3]
  activity, negative = cell killing: -10.7%
[1]; [5]
  activity, negative = cell killing: -21.3%
astro
  Potency: inactive

## CC[C@H](C)CCCCC(=O)N[C@@H](CCN)C(=O)N[C@H](C(=O)N[C@@H](CCN)C(=O)N[C@H]1CCNC(=O)[C@H]([C@@H](C)O)NC(=O)[C@H](CCN)NC(=O)[C@H](CCN)NC(=O)[C@H](CC(C)C)NC(=O)[C@@H](CC(C)C)NC(=O)[C@H](CCN)NC1=O)[C@@H](C)O (X2-[Dab]T[Dab][Dab][Dab][dL]L[Dab][Dab]T; lactam 4-C)
[1]; [3]
  activity, negative = cell killing: 6.46%
[1]; [4]
  activity, negative = cell killing: 12.6%
[1]; [5]
  activity, negative = cell killing: -10.4%
astro
  Potency: inactive
